Screening results: PubChem BioAssay, National Center for Advancing Translational Sciences (NCATS)
Vaccinia mCherry = qHTS for Stage-Specific Inhibitors of Vaccinia Orthopoxvirus: mCherry Reporter Primary qHTS; Vaccinia virus mCherry reporter infection, fluorescence; Potency, µM (doses to about 36.5 µM), for the others: at the top dose activity change, negative = inhibition, actives largely listed as inhibitors; 310,000 compounds, 0.63% hits; calls by dose curve; tested in A549 cells; note: potency is the fitted concentration of half-maximal effect; % is set by controls: 0 for no effect and ±100 for the full control effect; nearly all actives have a fitted effect of over 35% in size
Lassa entry inh = qHTS for Inhibitors of binding or entry into cells for Lassa Virus | Potency, µM (titrated, usually from 37.9 µM), for inactives: at the top dose activity change, negative = inhibition, usual class: inhibitors | Lassa virus pseudotype entry inhibition, cell reporter | 300,000 compounds, 1.2% hits; calls by dose curve; tested in HEK293 cells; note: potency is the fitted concentration of half-maximal effect; % is set by controls: 0 for no effect and ±100 for the full control effect; nearly all actives have a fitted effect of over 50% in size
MARV entry inh = qHTS for inhibitors of binding or entry into cells for Marburg Virus | Marburg virus pseudotyped entry inhibition, cell reporter | Potency, µM (series often up to 37.8 µM), without a hit: at the highest dose activity change, negative = inhibition, usual class: inhibitors | 300,000 compounds, 1.8% hits | AID 540276, 2011; calls by dose curve; tested in HEK293 cells; note: potency is the fitted concentration of half-maximal effect; % is set by controls: 0 for no effect and ±100 for the full control effect
Shiga inhibitor = A qHTS for Small Molecule Inhibitors of Shiga Toxin. 290,000 compounds, 9.2% hits. inhibition, % at 38.7 µM. Vero cells, Shiga toxin protein synthesis inhibition reporter. AID 2315, 2010; in the data active = inhibition mostly above about 28%, no sharp cut-off; inactive = mostly below about 43%; note: 0% is about no effect
Vaccinia Venus = qHTS for Stage-Specific Inhibitors of Vaccinia Orthopoxvirus: Venus Reporter Primary qHTS; Vaccinia virus Venus reporter expression, fluorescence; AID 720580, 2013; 330,000 compounds, 0.46% hits; Potency, µM (titrated, usually from 36.5 µM), without a hit: at the top dose activity change, negative = inhibition, hits mostly inhibitors; calls by dose curve; tested in A549 cells; note: potency is the fitted concentration of half-maximal effect; % is set by controls: 0 for no effect and ±100 for the full control effect; nearly all actives have a fitted effect of over 30% in size
CHX counter = Cycloheximide Counterscreen for Small Molecule Inhibitors of Shiga Toxin; cell reporter, cycloheximide protein synthesis inhibition counterscreen; max response, %; 300,000 compounds, 12% hits; in the data active = max response mostly above about 13%, no sharp cut-off; inactive = mostly below about 14%; note: read at 38.3 µM for the half of the compounds with a filed dose; 0% is about no effect
The depositor's hits bear a star; i = inactive; ? = inconclusive; · = no result given; + = active, no number; [ ] = dose if it differs, or a comment. Many of the other results were omitted from the sample, so hits are more common in it than they were.

SMILES	Vaccinia mCherry	Lassa entry inh	MARV entry inh	Shiga inhibitor	Vaccinia Venus	CHX counter
CC1CCN(C(=O)COC(=O)c2ccc3c(c2)OCO3)CC1	-12.8%	?	?	82.4*	-1.7%	33.9*
O=C(/C=C/c1ccco1)OCC1CCCN2CCCCC12 (centres undefined)	?	3.2%[46.1 µM]	-13.3%[46.1 µM]	-10.3	-19.3%	5.3
Cn1cc(Cl)c(C(=O)NNC(=S)NCc2ccco2)n1	·	2.6%	5.2%	-6.0	·	1.6
CCc1nn2c(=O)cc(COC(=O)COc3ccc(OC)cc3)nc2s1	4.1%	0.0%[46.1 µM]	·	·	7.4%	·
O=C1C(=O)N(CCN2CCOCC2)C(c2ccccn2)/C1=C(/O)c1ccccc1 (centres undefined)	-9.0%	2.8%	23.2%	109.4*	1.6%	29.6*
CN(C)Cc1nc2ccccc2c(=O)n1Cc1nc(-c2cccc([N+](=O)[O-])c2)cs1	-10.8%	?	9.7%[46.1 µM]	-9.7	-15.2%	6.3
O=[N+]([O-])c1cc(/C=N\Nc2nc(-c3ccccc3)cs2)ccc1O	?	-6.1%[46.1 µM]	0.9%[46.1 µM]	92.6	2.4%	22.6*
NNc1nc2c(F)cc(F)cc2s1	-28.6%	-0.7%	?	81.6*	-10.7%	69.6*
COc1ccc(-c2nnc(C3CCN(S(=O)(=O)c4cccc(Cl)c4)CC3)o2)cc1	-10.4%	11.9%[46.1 µM]	-1.8%[46.1 µM]	·	-11.2%	·
CC(=O)c1cnc2cc(-c3cccc(Br)c3)nn2c1C	i	9.5%[46.1 µM]	?	91.2*	-4.3%	38.6*
CCOC(=O)Nc1cccnc1Sc1ccc(Cl)cc1	19.7%	20.0%[46.1 µM]	-12.3%[46.1 µM]	·	1.8%	·
CN(c1cc2c(c3c1ccn3C)C1CCC2O1)C(C)(C)C (centres undefined)	·	3.53µM*	·	·	·	·
COCCCNc1nc2c(S(=O)(=O)c3ccccc3)nnn2c2ccc(Cl)cc12	-6.6%	·	?	·	-13.9%	·
Cc1ccc(-c2ccc(/C=N/NC(=O)c3ccccc3O)o2)cc1	·	·	·	38.1	·	12.7
Cc1ccc(/C=N/NC(=O)Cc2cccn2C)cc1	i	12.0%	24.5%	45.5*	-9.0%	25.9*
COc1ccc2c(c1)CCc1c(C(=O)NCc3cccnc3)noc1-2	-20.9%	13.6%	?	22.9	-13.0%	12.2*
O=c1c(Br)ccc(Br)cc1Br	?	?	4.47µM*	·	?	·
O=C1CC[C@H](OCc2ccccc2)CCN1[C@H](CSc1ccccc1)Cc1ccccc1	-16.0%	·	·	33.6*	-17.7%	26.8*
Cc1ccc(NC(=O)c2c(C)nc(Nc3nc4ccccc4o3)nc2C)cc1	·	?	-10.2%	26.5	·	6.7
CN1CCN(S(=O)(=O)c2cccc(C(=O)Nc3sc4c(c3-c3nc5ccccc5[nH]3)CCCC4)c2)CC1	-9.9%	1.5%	16.4µM*	27.1	-15.4%	15.6
COCCN(CCOC)C(=O)COC(=O)c1ccc(Cl)c(S(=O)(=O)N(C)c2ccccc2)c1	-14.0%	-0.7%	?	-1.1	-7.4%	1.8
COCCn1cnc2c1c(=O)[nH]c(=O)n2Cc1ccccc1	·	·	·	-8.9	·	-1.3
C=CCSc1n[nH]c(-c2ccccc2)n1	·	11.4%	?	50.6*	-21.3%	30.4*
COc1ccc2oc(=O)c(C(=O)NCc3ccco3)cc2c1	-21.5%	8.2%	8.6%[46.1 µM]	85.2*	1.9%	25.4*
Cc1ccc(/C=N/N=C2\SCC(=O)N2CC2CC2)cc1	-15.9%	-1.4%	-5.5%	4.9	?	-2.6
SMILES	Vaccinia mCherry	Lassa entry inh	MARV entry inh	Shiga inhibitor	Vaccinia Venus	CHX counter
CC(=O)O[C@H]1C(=O)[C@@]2(C)C([C@H](OC(=O)c3ccccc3)[C@]3(O)C[C@H](OC(=O)[C@H](O)[C@@H](NC(=O)c4ccccc4)c4ccccc4)C(C)=C1C3(C)C)[C@]1(OC(C)=O)CO[C@@H]1C[C@@H]2OC(=O)[C@H](C)NC(=O)c1ccc(-c2c3ccc(=O)cc-3oc3cc(O)ccc23)c(C(=O)O)c1 (some centres undefined)	·	·	·	+	·	22.2
CCCCSc1ccc(NC(=O)c2cccnc2)cc1	·	7.6%	-15.7%	34.7	·	13.5*
Cc1cc(O)c(C(=O)Nc2cccc(Cl)c2)c(=O)n1C	·	·	·	46.6*	·	32.6
CCCc1cc(=O)[nH]c(SCCN2C(=O)c3ccccc3C2=O)n1	·	·	·	-3.9	·	-3.0
CC(=O)N(C(C)=O)c1ncnc2c1c(-c1ccc(Cl)cc1)nn2C(C)(C)C	?	15.8µM*	?	-3.9	?	-2.5
Cc1cccc(-n2ncc3c(N4CCN(c5ccccc5)CC4)ncnc32)c1	-10.2%	-46.5%[46.1 µM]	·	·	-7.3%	·
COC1CCC(C2CC(=O)C3=C(CCCC3)O2)CC1 (centres undefined)	·	·	44.4%	·	·	·
